Screening data: PubChem, Broad Institute
In the library only some 0.32% were active in any assay of this set; here they are far more common.
TcdB GH inh: TcdB glycohydrolase inhibition. P18177. TcdB glycohydrolase enzymatic assay, plate reader. inhibition, % at 9.99 µM. 350,000 compounds, 0.24% hits. AID 652162; in the data active means inhibition above about 10%
Target sequence (P18177 whole entry, looked up): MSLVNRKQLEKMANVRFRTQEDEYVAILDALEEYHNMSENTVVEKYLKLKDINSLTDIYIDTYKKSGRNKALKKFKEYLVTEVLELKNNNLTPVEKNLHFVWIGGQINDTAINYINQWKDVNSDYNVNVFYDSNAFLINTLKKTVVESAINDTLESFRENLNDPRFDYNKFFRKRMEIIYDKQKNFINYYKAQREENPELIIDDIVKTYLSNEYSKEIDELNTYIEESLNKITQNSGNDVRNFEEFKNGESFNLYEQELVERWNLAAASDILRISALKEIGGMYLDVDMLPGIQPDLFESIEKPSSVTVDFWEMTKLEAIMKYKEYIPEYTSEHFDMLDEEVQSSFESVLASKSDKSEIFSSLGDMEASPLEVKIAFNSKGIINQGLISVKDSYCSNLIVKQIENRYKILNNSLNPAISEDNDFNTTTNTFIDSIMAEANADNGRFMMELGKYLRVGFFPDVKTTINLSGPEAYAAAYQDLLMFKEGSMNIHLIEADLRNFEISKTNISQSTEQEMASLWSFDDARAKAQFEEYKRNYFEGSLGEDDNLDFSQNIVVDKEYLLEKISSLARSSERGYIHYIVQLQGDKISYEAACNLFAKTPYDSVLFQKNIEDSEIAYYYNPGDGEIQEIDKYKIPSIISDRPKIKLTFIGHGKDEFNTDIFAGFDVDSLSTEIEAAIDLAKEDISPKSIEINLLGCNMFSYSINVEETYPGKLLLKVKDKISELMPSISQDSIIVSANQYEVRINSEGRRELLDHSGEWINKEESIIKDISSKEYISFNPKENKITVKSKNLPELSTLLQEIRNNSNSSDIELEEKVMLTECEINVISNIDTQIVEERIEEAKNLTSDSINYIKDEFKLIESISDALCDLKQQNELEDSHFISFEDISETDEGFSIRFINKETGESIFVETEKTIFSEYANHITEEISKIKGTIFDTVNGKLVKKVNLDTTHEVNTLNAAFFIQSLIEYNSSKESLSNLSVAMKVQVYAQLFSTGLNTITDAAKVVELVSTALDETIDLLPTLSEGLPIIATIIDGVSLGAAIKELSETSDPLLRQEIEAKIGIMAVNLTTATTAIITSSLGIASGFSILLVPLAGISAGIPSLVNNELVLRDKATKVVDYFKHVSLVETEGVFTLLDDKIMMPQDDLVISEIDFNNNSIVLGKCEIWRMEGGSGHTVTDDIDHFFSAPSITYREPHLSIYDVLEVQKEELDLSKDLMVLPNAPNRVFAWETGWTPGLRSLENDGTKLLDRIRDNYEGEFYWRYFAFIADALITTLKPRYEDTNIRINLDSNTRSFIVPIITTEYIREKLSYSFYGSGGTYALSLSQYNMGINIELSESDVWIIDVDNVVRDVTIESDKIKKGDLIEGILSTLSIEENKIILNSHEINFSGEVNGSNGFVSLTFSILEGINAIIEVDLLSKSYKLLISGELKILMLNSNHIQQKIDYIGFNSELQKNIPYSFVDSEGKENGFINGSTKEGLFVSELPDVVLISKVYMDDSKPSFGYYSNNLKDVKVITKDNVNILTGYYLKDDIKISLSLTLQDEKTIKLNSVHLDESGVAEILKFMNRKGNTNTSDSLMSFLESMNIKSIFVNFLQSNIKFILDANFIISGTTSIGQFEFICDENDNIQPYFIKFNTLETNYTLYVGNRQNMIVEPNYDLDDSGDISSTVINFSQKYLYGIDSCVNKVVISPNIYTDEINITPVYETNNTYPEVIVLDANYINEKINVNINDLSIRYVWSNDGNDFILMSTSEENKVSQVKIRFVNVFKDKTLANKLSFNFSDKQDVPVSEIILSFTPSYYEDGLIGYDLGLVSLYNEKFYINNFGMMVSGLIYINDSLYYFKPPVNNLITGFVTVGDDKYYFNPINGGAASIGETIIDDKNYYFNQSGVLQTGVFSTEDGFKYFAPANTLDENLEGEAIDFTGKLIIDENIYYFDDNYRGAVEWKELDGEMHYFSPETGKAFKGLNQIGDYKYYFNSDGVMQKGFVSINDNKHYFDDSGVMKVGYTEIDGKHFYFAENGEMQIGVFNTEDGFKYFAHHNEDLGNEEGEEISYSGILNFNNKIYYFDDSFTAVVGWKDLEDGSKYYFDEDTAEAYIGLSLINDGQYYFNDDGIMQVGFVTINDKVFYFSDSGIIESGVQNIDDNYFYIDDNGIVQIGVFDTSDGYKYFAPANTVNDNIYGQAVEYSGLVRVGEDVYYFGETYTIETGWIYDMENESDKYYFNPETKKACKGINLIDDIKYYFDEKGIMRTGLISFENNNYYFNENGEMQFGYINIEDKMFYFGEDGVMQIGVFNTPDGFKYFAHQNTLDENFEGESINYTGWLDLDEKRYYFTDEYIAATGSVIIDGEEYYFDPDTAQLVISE
BioA inh: inhibitors of Mycobacterium tuberculosis BioA enzyme. AID 602481. purified M. tuberculosis BioA enzyme, plate reader. 360,000 compounds, 0.096% hits. inhibition, % at 9.99 µM; in the data active means inhibition above about 40%
Y pestis TopoI: blocks Yersinia pestis topoisomerase I activity; 360,000 compounds, 0.064% hits; Y. pestis Topo-I cleavage product accumulation, plate reader; AID 504884; activity, % at 10 µM; in the data active means activity above about 50%, passing the limit was not always enough
* = called active by the depositor; / = no result given; ! = not confirmed by another sample.

SMILES | TcdB GH inh | BioA inh | Y pestis TopoI
Cc1cc(C(=O)N2CCN(C/C=C/c3ccccc3)CC2)cs1 | 0.6 | / | 25.3
CC12CCC(=O)N1C(C(=O)OCc1c(Cl)cccc1Cl)CS2 (stereo not drawn) | 12.1* | 1.2 | 23.3
CCOC(=O)[C@@H]1[C@H]2COc3ccc(Br)cc3[C@@H]2N2C(=O)N(c3ccc(Br)cc3)C(=O)[C@]12C | 13.8*! | 17.5 | -2.9
COc1ccc(NC(=O)c2cc(-c3ccc(C)o3)nc3ccccc23)c(OC)c1 | -0.7 | -0.8 | 14.4
Nn1c(SCc2ccc(F)cc2)nnc1-c1ccccn1 | 0.0 | 0.9 | -1.6
O=c1c(O[C@@H]2O[C@H](CO)C(O)C2O)c(-c2ccc(O)c(O)c2)oc2cc(O)cc(O)c12 (stereo partly drawn) | / | -0.7 | -2.7
C[C@@H]1CN([C@@H](C)CO)C(=O)c2cc(NC(=O)Nc3ccc4c(c3)OCO4)ccc2O[C@@H]1CN(C)S(=O)(=O)c1ccc(Cl)cc1 | 1.1 | -6.8 | /
CCCNC(=O)Nc1ccc2c(c1)OC[C@H](C)N(Cc1cccnc1)C[C@H](C)[C@@H](OC)CN(C)C2=O | -0.1 | / | /
O=C(C[C@H]1CC[C@@H]2[C@H](COC[C@H](O)CN2CC2CCCCC2)O1)NCC1CC1 | -2.3 | -0.3 | /
CC1(C)CC(=O)C=C(c2ccc(COC(=O)c3ccccc3)cc2)C1=O | -0.1 | 0.2 | 9.9
COc1ccc(Cl)cc1NC(=O)CN(C)C(=O)Cc1ccc2c(c1)CCC2 | 4.4 | -0.6 | 32.1
Cc1cc(N/N=C/c2ccc(N(C)C)cc2)c2ccccc2n1 | 0.8 | 6.0 | 8.1
CC(C)CN(C(=O)COC(=O)c1c2c(nc3ccccc13)CCC2)c1c(N)n(Cc2ccccc2)c(=O)[nH]c1=O | 0.8 | -0.4 | 59.9*
Cc1ccc(NS(=O)(=O)c2ccccc2)c(NS(=O)(=O)c2ccccc2)c1 | 4.4 | -0.8 | 7.3
CC1CCN(c2nc3c(=O)[nH]c(N)nc3n2[C@@H]2O[C@H](CO)[C@@H](O)[C@H]2O)CC1 | 0.0 | -4.1 | -6.9
C[C@@H]1CN([C@H](C)CO)S(=O)(=O)c2ccc(C#Cc3ccccc3F)cc2O[C@@H]1CN(C)C | -0.1 | -1.6 | /
CC1(C)Cc2nc(Cl)c(C#N)cc2CO1 | 10.1* | -1.2 | 4.2
CCOC(=O)[C@@H]1[C@H]2COc3ccc(Br)cc3[C@H]2N2C(=O)N(c3ccc(Br)cc3)C(=O)[C@]12C | 0.7 | -0.3 | 9.0
C[C@H]1CN([C@@H](C)CO)C(=O)c2cc(C3=CCCC3)cnc2O[C@@H]1CN(C)S(=O)(=O)c1cn(C)cn1 | -0.6 | 2.4 | /
Cc1cccc(/C=N/NC(=O)c2c(-c3ccccc3)noc2C)c1O | -1.1 | -1.4 | -2.3
CC(C)CN(C(=O)COC(=O)c1cc(=O)[nH]c2ccccc12)c1c(N)n(Cc2ccccc2)c(=O)[nH]c1=O | 1.0 | -1.5 | 21.2
Cc1cc(C)cc(N2C(=O)NC(=O)/C(=C\c3cccn3-c3ccc(Cl)cc3)C2=O)c1 | / | -1.7 | -0.8
O=C(C[C@@H]1CC[C@@H]2[C@H](COC[C@@H](O)CN2C(=O)Nc2cccc(Cl)c2)O1)N1CCCCC1 | 0.8 | 5.6 | /
COc1cc(/C=N/NC(=O)CCN2CCCCC2)ccc1O | 10.2* | / | -6.3
COc1ccc(NC2CCCN(C(=O)CN3CCOC3=O)C2)cc1OC (stereo not drawn) | 11.5* | 1.1 | -0.5
SMILES | TcdB GH inh | BioA inh | Y pestis TopoI
COc1cccc(-n2c(SCC(=O)N3CCOCC3)nc3c([nH]c4ccccc43)c2=O)c1 | / | -0.1 | -0.9
COc1cccc(C(CNc2ccc(S(=O)(=O)N3CCN(C)CC3)cc2[N+](=O)[O-])N(C)C)c1 (stereo not drawn) | 17.4* | -2.0 | 1.3
Cc1cc(N/N=C/c2ccc(O)cc2)c2cccc(C)c2n1 | 11.3* | -0.5 | -36.2
Cc1cc(C(=O)Nc2cccc3c2O[C@@H](CN(C)S(=O)(=O)c2ccc(Cl)cc2)[C@@H](C)CN([C@H](C)CO)C3=O)n(C)n1 | 0.0 | / | /
CCCCN(C(=O)c1cccc(S(=O)(=O)N2CCOCC2)c1)c1c(N)n(CCC)c(=O)[nH]c1=O | 0.7 | / | 10.1
CCN(C(=O)COC(=O)c1c2c(nc3ccccc13)CCC2)c1c(N)n(Cc2ccccc2)c(=O)[nH]c1=O | 0.8 | -0.4 | 15.0
O=C1CSC(=Nc2ccc(O)cc2)N1 | 14.9* | 0.5 | -5.7
Cc1cccn2c(=S)[nH]nc12 | 16.2* | 0.0 | 7.7
ON=C1c2ccccc2-c2ccc(O)cc21 | 15.3* | / | -1.5
COc1ccc(/C=N/n2c(-c3cc(C)[nH]n3)n[nH]c2=S)cc1 | 3.5 | / | 2.0
